dFosB activator: activators of delta FosB homodimer, primary screen, biochemical, fluorescence polarization, TAMRA-CDK5 oligo, single point; purified delta FosB; percent of positive-control signal above neutral wells; activation, % at 25 µM; 340,000 compounds, 0.99% hits; AID 493131, 2011;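 active = mean activation above about 17%, with every replicate also reaching it, limit read from the data, passing the limit was not always enough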
Target sequence (P13346 whole entry, looked up): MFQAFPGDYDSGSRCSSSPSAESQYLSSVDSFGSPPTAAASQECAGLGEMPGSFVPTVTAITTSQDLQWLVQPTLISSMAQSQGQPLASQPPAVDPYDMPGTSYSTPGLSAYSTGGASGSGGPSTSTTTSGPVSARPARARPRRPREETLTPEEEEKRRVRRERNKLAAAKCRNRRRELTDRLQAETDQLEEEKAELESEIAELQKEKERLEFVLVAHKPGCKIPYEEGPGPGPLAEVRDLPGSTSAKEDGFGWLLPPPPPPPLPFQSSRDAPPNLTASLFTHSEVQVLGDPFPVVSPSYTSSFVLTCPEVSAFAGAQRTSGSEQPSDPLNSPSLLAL
NALP1 yeast inh: NALP1 inflammasome inhibitors in reconstituted yeast, colorimetric, S. cerevisiae, triplicate retest. S. cerevisiae NALP1/ASC/caspase-1 growth, X-gal OD620, 72 h. inhibition, % at 10 µM. 280,000 compounds, 0.61% hits. AID 2071, 2009; in the data active = inhibition mostly above about 24%, no sharp cut-off; inactive = mostly below about 32%
EBNA-1 inhibitor: EBNA-1 DNA-binding inhibitors, primary screen, biochemical, fluorescence polarization; inhibition, % at 14.8 µM; 300,000 compounds, 0.34% hits; AID 1950, 2009; in the data active = inhibition above about 28%
ZTA DNA inh: counter-screen for EBNA-1 inhibitors: inhibitors of Epstein-Barr virus ZTA | ZTA-DNA binding, fluorescence polarization | inhibition, % at 11 µM | P03206 | 320,000 compounds, 0.15% hits; in the data active = inhibition above about 33%
Target sequence (P03206 whole entry, looked up): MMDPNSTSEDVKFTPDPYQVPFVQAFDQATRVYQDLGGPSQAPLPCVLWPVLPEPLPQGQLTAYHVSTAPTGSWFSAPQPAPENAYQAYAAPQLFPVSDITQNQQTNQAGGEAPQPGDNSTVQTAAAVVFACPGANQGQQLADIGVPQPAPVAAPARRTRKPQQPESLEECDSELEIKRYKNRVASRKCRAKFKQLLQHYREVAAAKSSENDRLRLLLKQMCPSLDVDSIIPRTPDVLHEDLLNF
NALP3 yeast inh: NALP3 inflammasome inhibitors in reconstituted yeast, primary screen, luminescence, uHTS. Yeast reconstituted NLRP3/ASC/caspase-1, beta-gal luminescence, 24 h. inhibition, % at 10 µM. 330,000 compounds, 0.39% hits. AID 2825, 2010;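 active = inhibition of 50% or more; inactive = inhibition below 50%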;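 note: plate controls were induced DMSO wells for no effect and uninduced yeast grown without galactose for full effect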
PolyA inhibitor: polyadenylation inhibitors in yeast reporter cells, primary screen, luminescence, S. cerevisiae; AID 1875, 2009; S. cerevisiae SKY197-pL101 polyadenylation reporter, beta-gal luminescence; efflux-impaired pdr1/pdr3 knockout yeast; score 100 = 6 SD above DMSO; 300,000 compounds, 0.02% hits; activity score, % at 12 µM;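 active = lowest replicate activity score at least 50, where 100 means six control SD above control mean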;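 note: yeast exposed to compound for 9 h at 30 °C; higher score means more reporter readthrough which indicates perturbed polyadenylation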
NALP3 yeast conf: NALP3 inhibitors retested in yeast, confirmation, luminescence, single concentration; shares compounds with NALP3 yeast inh; yeast expressing human NALP3; inhibition, % at 10 µM; 1,300 compounds, 81% hits; in the data active = inhibition above about 48%
Casp1-ASC yeast: CASP1-PYCARD signaling inhibition in yeast, confirmatory test, counterassay for NLRP3 inhibitor program, one-dose. shares compounds with NALP3 yeast inh. yeast expressing Caspase-1-ASC, luminescence counter screen. AID 488784, 2010. 1,000 compounds, 66% hits. inhibition, % at 10 µM
NALP3 yeast rt: NALP3 inhibitors in yeast, repeat test, confirmation, luminescence, single concentration, retest; shares compounds with NALP3 yeast inh; yeast expressing human NALP3, luminescence read-out; inhibition, % at 10 µM; 1,000 compounds, 53% hits; AID 488794, 2010
Numbers without * were called inactive. This is a sample that favours compounds with a hit; in the whole collection about 2.2% have one here. Cut-off read from the data, not from the text of the source, unless noted: active = inhibition above about 50%; inactive = the rest.

For NNCc1ccccc1 the results were dFosB activator 1.
`C[C@]12CCC3C(CC[C@H]4C[C@@H](O)CC[C@]34C)[C@H]1C=CC2=O` (stereo partly specified) gave dFosB activator -11, NALP3 yeast inh 55* and NALP3 yeast conf 60*.
N#CC1c2ccccc2-n2nncc2CN1S(=O)(=O)c1ccccc1 (stereo unspecified) was read as dFosB activator 0.
Screening COc1ccccc1NP1(=O)OCC(C)([N+](=O)[O-])CO1 (stereo unspecified) returned dFosB activator 6.
CC12CCC3C(CC=C4CC5(CCC43C)OCCO5)C1CCC2=O (stereo unspecified) was read as dFosB activator -5, NALP1 yeast inh 15, EBNA-1 inhibitor 3, ZTA DNA inh 12, NALP3 yeast inh 62*, PolyA inhibitor -15 and NALP3 yeast conf 75*.
For Nc1c2c(nc3sc4c(c13)CCCC4)CCCC2 the results were dFosB activator -2, NALP1 yeast inh 17, EBNA-1 inhibitor -8, ZTA DNA inh -16, NALP3 yeast inh 71*, PolyA inhibitor -3, NALP3 yeast conf 82*, Casp1-ASC yeast 54* and NALP3 yeast rt 57*.
Screening C[C@H]1[C@@H](OS(=O)(=O)O)C[C@@H]2C[C@H]([C@@H](O)c3cc(=O)[nH]c(=O)[nH]3)NC3=NC[C@H]1N32 returned dFosB activator -5.
`C[C@]12CCC3C(CC[C@H]4C[C@@H](O)CC[C@]34C)C1C[C@@H](Br)[C@H]2O` (stereo partly specified) gave NALP3 yeast inh 58* and NALP3 yeast conf 50*.
`C=CCCC1(C2=CCCCC2)C(=O)NC(=O)NC1=O` gave dFosB activator 4.
Screening CS(=O)(=O)N1Cc2ccccc2-n2nncc2C1 returned dFosB activator 4.
`C[C@]12CCC3C(CC[C@H]4C[C@@H](O)CC[C@]34C)C1CCC2=O` (stereo partly specified) gave dFosB activator 0, NALP3 yeast inh 64*, NALP3 yeast conf 66*, Casp1-ASC yeast 63* and NALP3 yeast rt 44.
NC(C(=O)O)c1cc(=O)[nH]o1 (stereo unspecified) was read as dFosB activator -3, EBNA-1 inhibitor 6, ZTA DNA inh 4 and NALP3 yeast inh 11.
`CN1/C(=C\C=C\C2=[N+](C)c3ccc4ccccc4c3C2(C)C)C(C)(C)c2ccccc21` gave NALP1 yeast inh 57*, EBNA-1 inhibitor 101*, ZTA DNA inh active, NALP3 yeast inh 53* and NALP3 yeast conf 53*.
CN1C(=O)C(=Cc2ccccc2Oc2ccc(Cl)cc2)C(=O)N(C)C1=O was read as dFosB activator -6, NALP1 yeast inh 30, EBNA-1 inhibitor -4, ZTA DNA inh -5, NALP3 yeast inh 2 and PolyA inhibitor -1.
`C[C@]12CC[C@H](O)C[C@@H]1CC[C@@H]1[C@@H]2CC[C@]2(C)C(=O)CC[C@@H]12` gave dFosB activator 1, NALP1 yeast inh 27, EBNA-1 inhibitor -11, ZTA DNA inh -18, NALP3 yeast inh 67*, PolyA inhibitor -15, NALP3 yeast conf 62*, Casp1-ASC yeast 62* and NALP3 yeast rt 42.
For c1ccc2sc(NC3=NCCN3)nc2c1 the results were dFosB activator 0, NALP1 yeast inh 104*, EBNA-1 inhibitor 5, ZTA DNA inh 9, NALP3 yeast inh 97*, PolyA inhibitor -64, NALP3 yeast conf 95*, Casp1-ASC yeast 99* and NALP3 yeast rt 98*.
`ClC1=C(Cl)C2(Cl)C3C(Cl)C=CC3C1(Cl)C2(Cl)Cl` (stereo unspecified) gave dFosB activator -2, ZTA DNA inh 6 and NALP3 yeast inh 30.
`Cc1ccc(C[n+]2c(-c3ccc(C)cc3)cc(-c3ccc(C)cc3)cc2-c2ccc(C)cc2)cc1` gave dFosB activator -2, EBNA-1 inhibitor -6, ZTA DNA inh -8, NALP3 yeast inh 78*, PolyA inhibitor 13, NALP3 yeast conf 76*, Casp1-ASC yeast 72* and NALP3 yeast rt 75*.
CCn1nc(-c2ccccc2)nc2c(=O)n(C)c(=O)nc1-2 was read as dFosB activator -11, NALP1 yeast inh 42*, EBNA-1 inhibitor -2, ZTA DNA inh 74*, NALP3 yeast inh 62*, PolyA inhibitor -13, NALP3 yeast conf 86*, Casp1-ASC yeast 94* and NALP3 yeast rt 88*.
CN1CCN(c2ccc(Cl)cc2N)CC1 was read as dFosB activator -3, NALP1 yeast inh 5, EBNA-1 inhibitor 1, ZTA DNA inh 13, NALP3 yeast inh 27 and PolyA inhibitor 14.
For C[C@H]1CC2C3CC=C4C[C@@H](O)CC[C@]4(C)C3CC[C@]2(C)[C@H]1O (stereo partly specified) the results were dFosB activator -8, NALP3 yeast inh 54* and NALP3 yeast conf 48.
Cn1c(=O)c2c(nc(-c3ccc(N(CCCl)CCCl)cc3)n2C)n(C)c1=O was read as dFosB activator -6.
For COC1=CC(=O)O[C@@H](/C=C/c2ccccc2)C1 the results were dFosB activator 5, EBNA-1 inhibitor -7, ZTA DNA inh -20 and NALP3 yeast inh 12.
CC1([N+](=O)[O-])COP(=O)(NC2CCCC2)OC1 (stereo unspecified) was read as dFosB activator -1.

Bioassay records as filed in PubChem.
